# Data published in PMC7862700, “An all-to-all approach to the identification of sequence-specific readers for epigenetic DNA modifications on cytosine”.
# Key:
# Assay in all cases: DAPPL (digital affinity profiling via proximity ligation, sequencing); 10 mM Tris-HCl pH 7.5, 50 mM NaCl, 1 mM DTT, 4% glycerol, room temperature, 30 min; GST-TFs on glutathione beads, 16-mer random dsDNA library, 0.1% formaldehyde crosslink after washing; high values mean tight binding
# FEV = target: T1, FEV (Homo sapiens, UniProt Q99581 1-238); settings: protein: recombinant; tags: N-terminal GST; dsDNA, one strand shown
# T1 sequence: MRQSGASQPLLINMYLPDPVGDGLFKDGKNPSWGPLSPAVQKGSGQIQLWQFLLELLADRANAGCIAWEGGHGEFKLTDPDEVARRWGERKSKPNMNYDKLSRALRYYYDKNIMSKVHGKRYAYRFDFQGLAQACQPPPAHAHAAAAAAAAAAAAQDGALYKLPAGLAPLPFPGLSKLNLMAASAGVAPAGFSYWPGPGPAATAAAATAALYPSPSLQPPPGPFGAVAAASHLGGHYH
# Method in brief: (§1)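 In yeast, human transcription factors were expressed with a GST fusion, then pulled down on glutathione beads and given DNA barcodes. Pooled with a tag-only sample, they were exposed to 200 nmole of a 16-mer random double-stranded DNA library (Tris/NaCl/DTT/glycerol buffer, room temperature, 30 min), washed, crosslinked with 0.1% formaldehyde, proximity-ligated using BsaI/T4 ligase for 1 h at 37 °C, PCR-amplified and read on an Illumina NextSeq500. Each hexamer's frequency of reads for a factor, divided by the matching frequency for the tag-only sample, gives the binding signal.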
# ETV5 = ETV5 (Homo sapiens, UniProt P41161 1-510); settings: protein: recombinant; tags: N-terminal GST; dsDNA, one strand shown
# Method in brief: as §1
# HSF1 = HSF1 (Homo sapiens, UniProt Q00613 1-529); settings: protein: recombinant; tags: N-terminal GST; chain copies: 3; dsDNA, one strand shown
# Method in brief: as §1
# SPIC = target: T2, SPIC (Homo sapiens, UniProt Q8N5J4 1-248); settings: protein: recombinant; tags: N-terminal GST; dsDNA, one strand shown
# T2 sequence: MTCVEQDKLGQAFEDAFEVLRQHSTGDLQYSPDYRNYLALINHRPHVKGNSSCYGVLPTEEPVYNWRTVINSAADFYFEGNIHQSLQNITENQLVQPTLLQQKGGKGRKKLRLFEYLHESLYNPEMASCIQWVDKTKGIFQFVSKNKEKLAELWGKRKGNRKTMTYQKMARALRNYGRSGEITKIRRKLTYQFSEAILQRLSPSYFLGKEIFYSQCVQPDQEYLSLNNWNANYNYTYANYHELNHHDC
# Method in brief: as §1
# ELF4 = ELF4 (Homo sapiens, UniProt Q99607 1-663); settings: protein: recombinant; tags: N-terminal GST; dsDNA, one strand shown
# Method in brief: as §1
# ELK4 = target: T3, ELK4 (Homo sapiens, UniProt P28324-2 1-405); settings: protein: recombinant; tags: N-terminal GST; dsDNA, one strand shown
# T3 sequence: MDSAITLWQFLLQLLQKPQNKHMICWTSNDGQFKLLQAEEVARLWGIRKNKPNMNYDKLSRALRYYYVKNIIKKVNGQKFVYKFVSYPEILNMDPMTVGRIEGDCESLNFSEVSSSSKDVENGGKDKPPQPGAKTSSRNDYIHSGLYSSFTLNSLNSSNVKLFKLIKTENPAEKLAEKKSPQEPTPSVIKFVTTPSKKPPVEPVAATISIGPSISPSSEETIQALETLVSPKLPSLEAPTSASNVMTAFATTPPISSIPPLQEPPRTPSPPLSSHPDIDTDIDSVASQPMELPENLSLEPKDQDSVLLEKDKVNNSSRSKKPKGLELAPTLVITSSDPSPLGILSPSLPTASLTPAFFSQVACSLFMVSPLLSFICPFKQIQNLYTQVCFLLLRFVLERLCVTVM
# Method in brief: as §1
# ETV2 = target: T4, ETV2 (Homo sapiens, UniProt O00321 1-342); settings: protein: recombinant; tags: N-terminal GST; dsDNA, one strand shown
# T4 sequence: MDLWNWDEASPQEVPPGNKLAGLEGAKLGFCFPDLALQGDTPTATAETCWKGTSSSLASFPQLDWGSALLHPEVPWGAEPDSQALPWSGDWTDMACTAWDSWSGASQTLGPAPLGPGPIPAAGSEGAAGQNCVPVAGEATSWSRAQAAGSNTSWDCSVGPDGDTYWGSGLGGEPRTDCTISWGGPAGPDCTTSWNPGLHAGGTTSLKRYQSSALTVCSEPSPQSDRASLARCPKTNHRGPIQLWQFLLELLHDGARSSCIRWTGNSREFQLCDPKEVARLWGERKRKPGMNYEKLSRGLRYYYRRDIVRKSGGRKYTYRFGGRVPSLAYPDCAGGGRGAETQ
# Method in brief: as §1
# ELF3 = target: T5, ELF3 (Homo sapiens, UniProt P78545 1-371); settings: protein: recombinant; tags: N-terminal GST; dsDNA, one strand shown
# T5 sequence: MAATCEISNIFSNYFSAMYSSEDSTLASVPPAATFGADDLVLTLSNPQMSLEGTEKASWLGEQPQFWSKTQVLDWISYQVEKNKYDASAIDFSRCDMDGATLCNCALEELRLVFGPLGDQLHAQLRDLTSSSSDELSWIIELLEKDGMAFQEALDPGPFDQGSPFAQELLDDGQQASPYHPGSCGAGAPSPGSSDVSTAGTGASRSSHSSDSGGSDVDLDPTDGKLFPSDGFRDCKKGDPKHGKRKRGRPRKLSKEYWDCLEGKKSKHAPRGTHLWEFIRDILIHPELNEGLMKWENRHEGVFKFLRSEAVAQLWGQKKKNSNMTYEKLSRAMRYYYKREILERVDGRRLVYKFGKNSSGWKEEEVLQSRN
# Method in brief: as §1
# CRX = CRX (Homo sapiens, UniProt O43186 1-299); settings: protein: recombinant; tags: N-terminal GST; dsDNA, one strand shown
# Method in brief: as §1
# ETV1 = ETV1 (Homo sapiens, UniProt P50549 1-477); settings: protein: recombinant; tags: N-terminal GST; dsDNA, one strand shown
# Method in brief: as §1
# ERF = target: T6, ERF (Homo sapiens, UniProt P50548 1-548); settings: protein: recombinant; tags: N-terminal GST; dsDNA, one strand shown
# T6 sequence: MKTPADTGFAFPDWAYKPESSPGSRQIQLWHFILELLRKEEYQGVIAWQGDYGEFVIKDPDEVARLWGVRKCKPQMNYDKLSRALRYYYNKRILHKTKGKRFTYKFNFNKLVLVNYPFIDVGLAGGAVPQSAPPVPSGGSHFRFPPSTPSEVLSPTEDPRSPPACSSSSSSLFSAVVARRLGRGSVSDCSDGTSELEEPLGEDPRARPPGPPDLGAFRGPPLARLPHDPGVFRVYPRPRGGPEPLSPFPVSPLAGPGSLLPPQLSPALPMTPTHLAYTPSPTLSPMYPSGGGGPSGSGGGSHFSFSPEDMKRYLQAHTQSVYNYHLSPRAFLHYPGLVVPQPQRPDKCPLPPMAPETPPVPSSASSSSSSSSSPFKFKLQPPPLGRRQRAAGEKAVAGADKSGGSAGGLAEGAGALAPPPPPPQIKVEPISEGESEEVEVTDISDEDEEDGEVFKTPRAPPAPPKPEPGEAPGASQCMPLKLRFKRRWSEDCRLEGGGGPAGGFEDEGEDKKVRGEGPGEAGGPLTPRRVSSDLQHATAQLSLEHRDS
# Method in brief: as §1
# ETV3L = target: T7, ETV3L (Homo sapiens, UniProt Q6ZN32 1-361); settings: protein: recombinant; tags: N-terminal GST; dsDNA, one strand shown
# T7 sequence: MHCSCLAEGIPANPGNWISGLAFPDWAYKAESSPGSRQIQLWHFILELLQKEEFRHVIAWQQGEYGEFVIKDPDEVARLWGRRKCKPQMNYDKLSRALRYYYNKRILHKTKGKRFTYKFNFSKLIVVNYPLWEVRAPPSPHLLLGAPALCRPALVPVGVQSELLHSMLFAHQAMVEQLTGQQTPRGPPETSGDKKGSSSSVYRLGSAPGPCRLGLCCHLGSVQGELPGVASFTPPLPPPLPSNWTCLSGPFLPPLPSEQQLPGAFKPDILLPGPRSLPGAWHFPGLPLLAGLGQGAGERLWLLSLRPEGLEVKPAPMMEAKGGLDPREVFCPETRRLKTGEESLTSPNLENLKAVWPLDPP
# Method in brief: as §1
# ETS2 = target: T8, ETS2 (Homo sapiens, UniProt P15036 1-469); settings: protein: recombinant; tags: N-terminal GST; dsDNA, one strand shown
# T8 sequence: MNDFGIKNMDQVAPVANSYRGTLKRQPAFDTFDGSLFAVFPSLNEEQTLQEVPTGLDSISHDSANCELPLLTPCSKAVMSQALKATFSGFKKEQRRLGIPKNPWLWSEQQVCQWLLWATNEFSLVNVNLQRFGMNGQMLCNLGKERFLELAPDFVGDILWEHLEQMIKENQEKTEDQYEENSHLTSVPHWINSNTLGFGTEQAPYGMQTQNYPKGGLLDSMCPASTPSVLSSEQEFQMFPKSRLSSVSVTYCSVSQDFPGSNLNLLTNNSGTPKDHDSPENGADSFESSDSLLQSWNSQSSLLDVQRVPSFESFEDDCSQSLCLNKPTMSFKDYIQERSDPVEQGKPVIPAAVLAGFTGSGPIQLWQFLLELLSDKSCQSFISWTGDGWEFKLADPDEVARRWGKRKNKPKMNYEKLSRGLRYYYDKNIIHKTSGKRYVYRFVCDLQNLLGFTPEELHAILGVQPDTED
# Method in brief: as §1
# SPDEF = target: T9, SPDEF (Homo sapiens, UniProt O95238 1-335); settings: protein: recombinant; tags: N-terminal GST; dsDNA, one strand shown
# T9 sequence: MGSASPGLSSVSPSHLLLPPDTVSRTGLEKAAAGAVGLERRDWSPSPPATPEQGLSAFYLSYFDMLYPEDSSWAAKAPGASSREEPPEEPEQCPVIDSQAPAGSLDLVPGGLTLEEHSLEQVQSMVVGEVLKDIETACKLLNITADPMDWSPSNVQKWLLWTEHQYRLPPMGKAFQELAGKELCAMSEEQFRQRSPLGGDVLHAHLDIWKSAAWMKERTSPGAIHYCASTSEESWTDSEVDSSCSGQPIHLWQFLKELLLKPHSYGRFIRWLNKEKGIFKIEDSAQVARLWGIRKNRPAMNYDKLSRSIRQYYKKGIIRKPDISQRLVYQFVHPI
# Method in brief: as §1
# ETV7 = target: T10, ETV7 (Homo sapiens, UniProt Q9Y603 1-341); settings: protein: recombinant; tags: N-terminal GST; dsDNA, one strand shown
# T10 sequence: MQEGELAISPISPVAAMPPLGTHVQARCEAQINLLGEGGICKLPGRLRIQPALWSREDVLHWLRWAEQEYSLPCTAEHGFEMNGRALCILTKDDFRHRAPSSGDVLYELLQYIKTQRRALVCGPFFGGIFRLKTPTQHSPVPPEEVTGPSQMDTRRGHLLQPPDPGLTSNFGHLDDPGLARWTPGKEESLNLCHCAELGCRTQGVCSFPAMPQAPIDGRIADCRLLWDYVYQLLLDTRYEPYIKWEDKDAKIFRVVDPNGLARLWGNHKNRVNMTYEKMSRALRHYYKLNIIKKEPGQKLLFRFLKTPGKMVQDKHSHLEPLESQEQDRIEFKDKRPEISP
# Method in brief: as §1
# ELF5 = target: T11, ELF5 (Homo sapiens, UniProt Q9UKW6-2 1-255); settings: protein: recombinant; tags: N-terminal GST; dsDNA, one strand shown
# T11 sequence: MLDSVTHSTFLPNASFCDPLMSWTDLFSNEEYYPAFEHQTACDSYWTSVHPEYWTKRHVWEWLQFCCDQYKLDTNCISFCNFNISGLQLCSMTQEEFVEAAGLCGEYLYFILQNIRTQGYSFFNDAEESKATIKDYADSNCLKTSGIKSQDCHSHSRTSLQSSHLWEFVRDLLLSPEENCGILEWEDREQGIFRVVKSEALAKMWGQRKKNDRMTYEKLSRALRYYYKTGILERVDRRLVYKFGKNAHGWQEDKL
# Method in brief: as §1
# ETV3 = target: T12, ETV3 (Homo sapiens, UniProt P41162-2 1-143); settings: protein: recombinant; tags: N-terminal GST; dsDNA, one strand shown
# T12 sequence: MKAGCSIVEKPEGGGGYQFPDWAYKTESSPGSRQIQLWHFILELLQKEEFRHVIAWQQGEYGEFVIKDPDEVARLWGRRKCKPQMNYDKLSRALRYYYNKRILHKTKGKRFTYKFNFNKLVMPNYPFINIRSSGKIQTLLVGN
# Method in brief: as §1
# ETV6 = ETV6 (Homo sapiens, UniProt P41212 1-452); settings: protein: recombinant; tags: N-terminal GST; dsDNA, one strand shown
# Method in brief: as §1
# Chain of ETV1 (P50549 whole entry): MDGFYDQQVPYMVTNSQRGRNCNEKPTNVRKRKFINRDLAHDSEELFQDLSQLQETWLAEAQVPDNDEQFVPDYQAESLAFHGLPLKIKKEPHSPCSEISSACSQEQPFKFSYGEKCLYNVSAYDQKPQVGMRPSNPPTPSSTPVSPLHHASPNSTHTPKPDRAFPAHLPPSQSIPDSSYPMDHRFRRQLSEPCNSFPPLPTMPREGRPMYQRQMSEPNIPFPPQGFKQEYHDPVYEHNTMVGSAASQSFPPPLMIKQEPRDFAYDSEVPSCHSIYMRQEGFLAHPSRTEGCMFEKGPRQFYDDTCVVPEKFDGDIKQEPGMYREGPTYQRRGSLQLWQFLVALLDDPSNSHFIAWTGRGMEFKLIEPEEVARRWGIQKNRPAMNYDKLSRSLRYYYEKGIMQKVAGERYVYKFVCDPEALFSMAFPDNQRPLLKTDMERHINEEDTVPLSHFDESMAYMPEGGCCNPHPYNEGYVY
# Chain of HSF1 (Q00613 whole entry): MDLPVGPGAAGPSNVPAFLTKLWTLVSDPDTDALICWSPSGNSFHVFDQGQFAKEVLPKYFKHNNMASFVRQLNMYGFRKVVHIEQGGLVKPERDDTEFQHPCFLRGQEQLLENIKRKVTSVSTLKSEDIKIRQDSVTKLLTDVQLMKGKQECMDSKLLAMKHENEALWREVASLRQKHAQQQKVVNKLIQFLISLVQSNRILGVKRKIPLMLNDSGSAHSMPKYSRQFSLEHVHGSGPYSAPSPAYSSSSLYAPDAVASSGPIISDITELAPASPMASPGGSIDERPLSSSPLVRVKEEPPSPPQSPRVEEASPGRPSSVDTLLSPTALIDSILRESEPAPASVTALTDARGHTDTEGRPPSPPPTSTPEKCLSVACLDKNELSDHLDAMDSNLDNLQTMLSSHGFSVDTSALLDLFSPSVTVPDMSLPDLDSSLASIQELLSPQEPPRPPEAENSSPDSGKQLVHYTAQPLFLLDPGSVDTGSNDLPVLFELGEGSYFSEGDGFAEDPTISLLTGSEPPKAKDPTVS
# Chain of ETV5 (P41161 whole entry): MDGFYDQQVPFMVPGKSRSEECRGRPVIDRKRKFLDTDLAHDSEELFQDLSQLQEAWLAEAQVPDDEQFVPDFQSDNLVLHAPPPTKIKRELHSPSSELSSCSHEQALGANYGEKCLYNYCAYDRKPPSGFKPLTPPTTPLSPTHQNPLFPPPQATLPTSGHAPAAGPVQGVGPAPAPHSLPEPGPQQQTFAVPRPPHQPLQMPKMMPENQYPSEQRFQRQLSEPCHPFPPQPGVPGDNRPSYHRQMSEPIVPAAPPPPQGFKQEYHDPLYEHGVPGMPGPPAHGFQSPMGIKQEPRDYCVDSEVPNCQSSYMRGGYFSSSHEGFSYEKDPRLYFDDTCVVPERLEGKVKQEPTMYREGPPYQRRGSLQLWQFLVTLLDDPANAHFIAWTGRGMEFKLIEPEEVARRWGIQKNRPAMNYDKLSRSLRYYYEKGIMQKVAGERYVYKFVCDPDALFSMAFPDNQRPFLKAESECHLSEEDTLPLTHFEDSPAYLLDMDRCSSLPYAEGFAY
# Chain of ELF4 (Q99607 whole entry): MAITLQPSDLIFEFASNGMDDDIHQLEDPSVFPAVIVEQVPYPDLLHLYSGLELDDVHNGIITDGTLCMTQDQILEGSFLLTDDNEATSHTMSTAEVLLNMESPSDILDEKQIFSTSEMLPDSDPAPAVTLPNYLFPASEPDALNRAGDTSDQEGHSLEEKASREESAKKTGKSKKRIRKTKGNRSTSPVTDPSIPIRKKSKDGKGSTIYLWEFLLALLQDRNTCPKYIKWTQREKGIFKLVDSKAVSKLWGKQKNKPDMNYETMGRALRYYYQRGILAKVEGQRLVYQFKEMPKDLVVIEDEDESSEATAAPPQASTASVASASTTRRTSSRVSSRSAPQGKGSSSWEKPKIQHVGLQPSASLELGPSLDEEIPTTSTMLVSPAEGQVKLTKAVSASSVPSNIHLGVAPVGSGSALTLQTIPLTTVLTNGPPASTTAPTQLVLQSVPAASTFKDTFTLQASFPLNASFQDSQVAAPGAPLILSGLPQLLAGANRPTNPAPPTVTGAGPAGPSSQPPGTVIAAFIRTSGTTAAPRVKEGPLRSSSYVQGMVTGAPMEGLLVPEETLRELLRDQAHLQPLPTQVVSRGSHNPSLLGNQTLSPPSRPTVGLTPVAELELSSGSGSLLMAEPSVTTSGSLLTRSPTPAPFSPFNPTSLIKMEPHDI
# Chain of ETV6 (P41212 whole entry): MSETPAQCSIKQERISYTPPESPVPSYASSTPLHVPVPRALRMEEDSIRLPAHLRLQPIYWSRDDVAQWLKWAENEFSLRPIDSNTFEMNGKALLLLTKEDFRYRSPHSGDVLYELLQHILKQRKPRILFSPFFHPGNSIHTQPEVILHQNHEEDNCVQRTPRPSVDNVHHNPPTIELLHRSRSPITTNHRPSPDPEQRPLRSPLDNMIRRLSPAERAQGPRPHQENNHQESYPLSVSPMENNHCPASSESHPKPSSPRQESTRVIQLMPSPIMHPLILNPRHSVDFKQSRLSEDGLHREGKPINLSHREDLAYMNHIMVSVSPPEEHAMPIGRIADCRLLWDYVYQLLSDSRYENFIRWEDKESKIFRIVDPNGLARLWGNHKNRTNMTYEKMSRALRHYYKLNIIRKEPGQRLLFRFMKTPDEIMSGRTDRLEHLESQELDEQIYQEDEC
# Chain of CRX (O43186 whole entry): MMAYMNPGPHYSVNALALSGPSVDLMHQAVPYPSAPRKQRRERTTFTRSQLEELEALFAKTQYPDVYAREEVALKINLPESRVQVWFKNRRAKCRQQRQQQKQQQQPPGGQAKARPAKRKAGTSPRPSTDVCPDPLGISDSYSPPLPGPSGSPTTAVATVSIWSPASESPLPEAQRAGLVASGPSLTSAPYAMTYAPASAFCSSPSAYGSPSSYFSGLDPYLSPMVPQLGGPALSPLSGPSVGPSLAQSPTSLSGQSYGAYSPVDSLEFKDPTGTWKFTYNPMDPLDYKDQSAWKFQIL
sequence,measurement,setting,value
CCTCAT,binding signal,FEV,"1.26 fold enrichment (6-mer frequency, TF over GST control)"
same,binding signal,ETV5,"1.31 fold enrichment (6-mer frequency, TF over GST control)"
same,binding signal,HSF1,"1.08 fold enrichment (6-mer frequency, TF over GST control)"
same,binding signal,SPIC,"1.45 fold enrichment (6-mer frequency, TF over GST control)"
same,binding signal,ELF4,"1.39 fold enrichment (6-mer frequency, TF over GST control)"
same,binding signal,ELK4,"1.3 fold enrichment (6-mer frequency, TF over GST control)"
same,binding signal,ETV2,"1.1 fold enrichment (6-mer frequency, TF over GST control)"
same,binding signal,ELF3,"1.27 fold enrichment (6-mer frequency, TF over GST control)"
same,binding signal,CRX,"1.1 fold enrichment (6-mer frequency, TF over GST control)"
same,binding signal,ETV1,"1.37 fold enrichment (6-mer frequency, TF over GST control)"
same,binding signal,ERF,"1.32 fold enrichment (6-mer frequency, TF over GST control)"
same,binding signal,ETV3L,"1.37 fold enrichment (6-mer frequency, TF over GST control)"
same,binding signal,ETS2,"1.29 fold enrichment (6-mer frequency, TF over GST control)"
same,binding signal,SPDEF,"1.31 fold enrichment (6-mer frequency, TF over GST control)"
same,binding signal,ETV7,"1.25 fold enrichment (6-mer frequency, TF over GST control)"
same,binding signal,ELF5,"1.58 fold enrichment (6-mer frequency, TF over GST control)"
same,binding signal,ETV3,"1.32 fold enrichment (6-mer frequency, TF over GST control)"
same,binding signal,ETV6,"1.39 fold enrichment (6-mer frequency, TF over GST control)"
